Where “and” joins values, the source holds several entries; their conditions need not be identical. Equal values may be shown once. Calls of active or inactive are those of the source. The calls were made as follows: active = hit-call score of the fitted dose curve at least 0.9, where 1 is the maximum; inactive = score below 0.9.
Read-out: Human Leukocyte Antigen - DR isotype (HLADR), HLA-DRA (gene 3122)
Test: BSK_BE3C_HLADR: BioMAP Diversity Plus: BE3C Assay for Human Leukocyte Antigen - DR isotype (HLADR) Biomarker Activity (AID 2283032)
Conditions: primary human bronchial epithelial cells; actives raise or lower the signal
Protocol: BSK_BE3C is a cell-based, multiplexed-readout assay that uses bronchial epithelial cell, a human lung primary cell, with measurements taken at 24 hours after chemical dosing in a 96-well plate.BSK_BE3C_HLADR is an assay component measured in the BSK_BE3C assay. It measures HLA-DR antibody related to regulation of gene expression using ELISA technology.Data from the assay component BSK_BE3C_HLADR was analyzed into 1 assay endpoint. This assay endpoint, BSK_BE3C_HLADR, was analyzed with bidirectional fitting relative to DMSO as the negative control and baseline of activity. Using a type of binding reporter, gain or loss-of-signal activity can be used to understand changes in the signaling as they relate to the gene HLA-DRA. Furthermore, this assay endpoint can be referred to as a primary readout, because this assay has produced multiple assay endpoints where this one serves a signaling function. To generalize the intended target to other relatable targets, this assay endpoint is annotated to the cell adhesion molecules intended target family, where the subfamily is MHC Class II.
The levels of cell surface (or secreted, indicated by the prefix "s") biomarker endpoints were measured by ELISA. Overt cytotoxicity to cells in confluent adherent cultures (all systems other than the BT system) was assessed by measuring total protein levels using sulforhodamine B (SRB) staining in parallel cultures at the time of biomarker measurements, indicated as SRB endpoints. For proliferation assays for adherent cell types, individual cell types are cultured at sub-confluence and relative cell numbers quantified by SRB staining at time points optimized for each system (48 h: 3C and CASM3C systems; 72 h: BT and HDF3CGF systems; 96 h: SAg system). SRB was performed by staining cells with 0.1% SRB after fixation with 10% TCA and reading wells at 560 nm.Viability and proliferation of PBMC (T cells) was quantified by Alamar Blue reduction for the SAg and BT systems. For PBMC viability (referred to as PBMC Cytotoxicity within the assay endpoint names), cells were plated (75,000/well in a 96-well plate) and then chemical samples added for 1 h before addition of activators, SEB and TSST-1 (20 ng/mL final concentration each). Cells were incubated for 90 h. Then, Alamar Blue (20 uL/well) (Invitrogen, Cat DAL1100) was added for 6 h, and the plates were read with a fluorescence microplate reader at 546/580 nm (excitation/emission). For PBMC proliferation, cells were plated and activated as above but incubated for only 16 h prior to addition of Alamar Blue. Plates were read after 6 h.

outcome, inactive:
C1=CC2C3C=CC(C3)C2C1 (stereo not given)
CC=Cc1ccc(OCC)c(O)c1
CN(C)C(=O)Nc1ccc(Oc2ccc(Cl)cc2)cc1
O=CN1CCOCC1
C=C(C)[C@H]1CC=C(C)C(=O)C1
CCOC(=O)C(C#N)=C(c1ccccc1)c1ccccc1
CC(CN=Cc1ccccc1O)N=Cc1ccccc1O (stereo not given)
CN(c1nccc(=O)[nH]1)C1CCN(c2nc3ccccc3n2Cc2ccc(F)cc2)CC1
CCCCCCCCCCCCCCCC(=O)OC/C=C(C)/C=C/C=C(C)/C=C/C1=C(C)CCCC1(C)C
c1ccc(Oc2ccccc2)cc1
CCCCCCC(CO)CCCC (stereo not given)
CS(=O)(=O)c1ccc(C2=C(c3ccccc3)C(=O)OC2)cc1
C[C@@H]1CCN(C(=O)[C@H](CCCN=C(N)N)NS(=O)(=O)c2cccc3c2NC[C@H](C)C3)[C@@H](C(=O)O)C1
C=CC(C)(O)CCC=C(C)C (stereo not given)
C=C(C)C(=O)OCCOCCOCCOCCOC(=O)C(=C)C
CCN(CC)C(=O)N(CC)CC
C=C(C)C(=O)OCC(CC)(COC(=O)C(=C)C)COC(=O)C(=C)C
CSCCC=O
O=C1c2ccccc2C(=O)c2c(O)ccc(O)c21
Cc1cc(CCC(=O)OCCOCCOCCOC(=O)CCc2cc(C)c(O)c(C(C)(C)C)c2)cc(C(C)(C)C)c1O
CS(=O)(=O)OCCCCOS(C)(=O)=O
O=C1OC[C@H](Cc2cccc(O)c2)[C@H]1Cc1cccc(O)c1
O=C(Nc1ccc2c(O)c(N=Nc3ccc(N=Nc4ccc(S(=O)(=O)O)cc4)cc3)c(S(=O)(=O)O)cc2c1)c1ccccc1
CCCCOC(=O)CCCCCCCC(=O)OCCCC
CC(C)(N=C=O)c1cccc(C(C)(C)N=C=O)c1
CC(=O)c1c(C)c([N+](=O)[O-])c(C(C)(C)C)c([N+](=O)[O-])c1C

AC50, active:
CCCCCC(C=O)=Cc1ccccc1 33.1 µM
CC1(C)CCC[C@]2(C)[C@H]3CCO[C@]3(C)CC[C@@H]12 23.9 µM and 28.6 µM
COc1ccc(OC)c(N=Nc2c(O)ccc3ccccc23)c1 3.41 µM
CC1(C)C2=CCCC(C)(C)[C@]23CC[C@H]1C3 20 µM
O=C1OC2(c3ccccc31)c1ccc(O)c(Br)c1Oc1c2ccc(O)c1Br 10.3 µM
CCCCN(CCCC)C(=O)N(CCCC)CCCC 12.5 µM
CC(C)(C)CC(C)(C)c1ccc(OCCOCC[N+](C)(C)Cc2ccccc2)cc1 7.59 µM
CC(=O)Nc1ccc(C(=O)CCl)cc1 15.1 µM
CN(C)C(=S)SC(=S)N(C)C 13.7 µM
Oc1c(Cl)cc(Cl)c(Cl)c1Cc1c(O)c(Cl)cc(Cl)c1Cl 0.634 µM
CC(=O)C1(C)CC2=C(CCCC2(C)C)CC1C (stereo not given) 13.8 µM
CCC(C)c1cc([N+](=O)[O-])cc([N+](=O)[O-])c1OC(=O)OC(C)C (stereo not given) 15.3 µM
COc1ccc(CCN2CCC(Nc3nc4ccccc4n3Cc3ccc(F)cc3)CC2)cc1 7.88 µM
C=C(C)C(=O)OCCOCCOCCOC(=O)C(=C)C 3.97 µM

Source: PubChem BioAssay (EPA / NIEHS)
